# High-throughput results (PubChem)
# A selection: hits, their analogues and other compounds. The true share with any hit is near 7.2%.
# TSHR agonist – activates the human thyroid stimulating hormone receptor | HEK293-CNG-TSHR cells (CNG channel as cAMP sensor), membrane potential dye, cAMP | Potency, µM (doses to about 57.1 µM), without a hit: top-dose activation, usual class: activators | 73,000 tested, 0.48% active; active means well fitted activation curve with a large enough effect in the main read-out, with a control signal flat, not every such curve was filed as active; inconclusive means small, poorly fitted or top-dose-only effect, or a change in a side signal; inactive means no such curve, though single readings can be large or run the other way; % of control where 0% means no effect;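 further: the control signal comes from parental cells without the receptor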
#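 HEK 293 cells stably expressing TSHR and a modified CNG channel, with CNG-only parental cells as counterscreen, were preloaded 60 min at room temperature with membrane potential dye containing 100 uM RO 20-1724. Compound exposure was 30 min, and depolarization was read as fluorescence at 590 nm.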
# HEK293 cAMP cs – raises cAMP in parental HEK293 cells, TSHR agonist counter-screen; parental HEK293 CNG cAMP sensor, membrane potential fluorescence; Potency, µM (top dose mostly 57.1 µM), for the others: at the highest dose activation, most hits filed as activators; 73,000 tested, 2.5% active; further: % of control where 0% means no effect; nearly all actives have a fitted effect of over 55% in size
#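 Parental HEK 293 cells stably expressing a cAMP-gated CNG channel were loaded with membrane potential dye containing 100 uM RO 20-1724 for 60 min. Compound added for 30 min; depolarization read as fluorescence intensity at 590 nm.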
# ERK AVP block – blocks ERK signaling stimulated by vasopressin. HEK293-V1b, vasopressin-stimulated pERK AlphaScreen. Potency, µM (doses to about 57.5 µM), for the others: at the highest dose activity, negative = inhibition, hits mostly inhibitors. 72,000 tested, 0.99% active; further: on the % scale 0 is the no-effect control and ±100 the full control effect; nearly all actives have a fitted effect of over 55% in size
#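 HEK293 cells stably expressing V1b receptor, preincubated 30 min at 37 °C with compound, then stimulated 5 min with 25 nM vasopressin. Phospho-ERK by AlphaScreen SureFire after 5 h RT; normalized to DMSO and vasopressin; AC50 by Hill fit.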
# PK Bst – pyruvate kinase (B. stearothermophilus) modulation | purified pyruvate kinase, luminescence ATP production; ribose 5-phosphate activator present at AC10 | 51,000 tested, 1.2% active | Potency, µM; in the data active means potency below about 11 µM; inconclusive means mostly about 12 µM to 25 µM;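 the screen sought inhibitors and activators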;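 further: scaled between full activation by ribose 5 phosphate and full inhibition by luteolin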
# Tau filament bind – binds recombinant human tau filaments | P10636 | recombinant tau filaments, thioflavin S fluorescence, 15 h; filaments grown with octadecylsulfate alongside compound | Potency, µM (highest dose often 57.1 µM), for inactives: top-dose activity change, negative = inhibition | 71,000 tested, 2% active | AID 596;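 further: on the % scale 0 is the no-effect control and ±100 the full control effect; actives lower thioflavin S fluorescence by blocking filaments or displacing dye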
#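 Read-out: ThS fluorescence, 450 nm excitation/510 nm emission; lower signal marks blocked filament formation or displaced dye. Tau at 1 uM with 30 uM ODS, 10 uM ThS, 5 mM DTT, 100 mM NaCl, 10 mM HEPES pH 7.4; 15 h, 37 C.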
# Luciferase inh – firefly luciferase inhibition. purified firefly luciferase, luminescence, 8 min. P08659. 72,000 tested, 2.2% active. Potency, µM (top dose mostly 57.1 µM), without a hit: at the top dose activity change, negative = inhibition, actives largely listed as inhibitors. AID 411; further: on the % scale 0 is the no-effect control and ±100 the full control effect; nearly all actives have a fitted effect of over 40% in size
# Target sequence (P08659 whole entry, looked up): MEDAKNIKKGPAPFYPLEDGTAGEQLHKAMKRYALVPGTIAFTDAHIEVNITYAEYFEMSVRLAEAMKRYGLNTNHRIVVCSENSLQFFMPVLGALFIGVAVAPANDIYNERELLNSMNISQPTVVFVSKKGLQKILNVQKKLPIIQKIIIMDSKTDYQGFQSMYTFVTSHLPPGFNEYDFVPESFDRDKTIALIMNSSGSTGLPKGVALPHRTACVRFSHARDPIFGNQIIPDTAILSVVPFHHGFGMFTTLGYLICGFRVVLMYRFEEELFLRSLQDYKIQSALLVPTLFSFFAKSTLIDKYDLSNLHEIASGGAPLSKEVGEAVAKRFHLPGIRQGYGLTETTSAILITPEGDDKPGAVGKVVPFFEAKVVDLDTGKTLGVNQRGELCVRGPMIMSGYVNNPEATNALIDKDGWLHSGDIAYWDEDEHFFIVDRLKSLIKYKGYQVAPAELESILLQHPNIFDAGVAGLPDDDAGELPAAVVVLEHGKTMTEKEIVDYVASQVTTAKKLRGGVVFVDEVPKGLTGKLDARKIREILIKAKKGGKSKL
#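 Luminescence read-out after 8 min at room temperature; enzyme reaction used luciferin plus 10 uM ATP (linear range) in imidazole buffer pH 7.2 with KCl, MgCl2, Tween 20 and BSA. Each sample was run as a titration.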
# Numbers without * were called inactive; i = inactive; ? = inconclusive; . = not tested or not shown; [ ] = dose if it differs, or a comment. Unless noted, the call rests on the fitted dose curve; in most records, active means well fitted curve in the direction sought with a large enough effect; inconclusive means small, poorly fitted or top-dose-only effect, or another doubt; inactive means no such curve, though single readings can be large; an effect the other way counts as inactive or inconclusive. Potency means the concentration at half of the fitted maximal effect.
SMILES,TSHR agonist,HEK293 cAMP cs,ERK AVP block,PK Bst,Tau filament bind,Luciferase inh
O=c1c(-c2cccs2)nc2cnc(N3CCNCC3)nc2n1-c1ccccc1,-11%,-5%,28%,.,i,1%[11.4 µM]
CCOC(=O)Nc1ccc2c(c1)Nc1ccccc1S2,?,-50%,12%,i,?,-1%
CCOc1ccc(C(=O)NCCn2cc(SCC(=O)Nc3cc(C)on3)c3ccccc32)cc1,2%,-1%,2%,>57,46%,16µM*
Fc1ccc([C@H]2CCNC[C@H]2COc2ccc3c(c2)OCO3)cc1,21%,8%,-14%,.,32µM*,5µM*
CC1CC[C@@]2(OC1)OC1CC3C4CC=C5CC(O)CC[C@@]5(C)C4CC[C@]3(C)C1C2C (stereo not given in full),.,.,16%,.,.,.
Cc1cccc(-n2ncc3c(N4CCCC4)ncnc32)c1,-2%,-3%,-6%,5.4*,7%,1.6µM*
Cn1c(=O)c(-c2ccc(Cl)cc2)nc2cnc(N3CCNCC3)nc21,2%,10%,0%,.,128%,-13%[11.4 µM]
CC(=O)OCC1C2CC[C@H]3C(OCc4ccc(F)cc4C(F)(F)F)OC[C@]4(C)[C@H]3C2=C(CN4C(=O)OC(C)(C)C)[C@H](C)C1COC(C)=O (stereo not given in full),10%,19%,37%,.,0%,.
Cc1nc(NCCO)c2nc(-c3ccccc3)n(CCN(C)C)c2n1,2%,2%,-28%,.,-12%,.
CC1Oc2ccccc2N(CC(=O)c2ccccc2)C1=O (stereo not given),20%,27%,-18%,>57,7%,0%
CCOC(=O)c1cc(-c2ccc(N)cc2)sc1N,-8%,4%,-32%,?,25µM*,13µM*
C[C@]1(c2ccccc2)O[C@@H]2C[C@@H]3[C@@H]4CCC5=CC(=O)C=C[C@@]5(C)[C@]4(F)[C@H](O)C[C@]3(C)[C@@]2(C(=O)CO)O1,-5%[11.4 µM],-15%[11.4 µM],-12%[11.5 µM],.,1%[11.4 µM],2%[11.4 µM]
COCCn1nnnc1C(c1ccc(OC)cc1OC)N1CCN(c2ccccc2F)CC1 (stereo not given),?,25µM*,1%,>57,-13%,-1%
Cc1cc(N2CCN(C(=O)c3ccco3)CC2)n2nc(-c3cccc(Cl)c3)cc2n1,?,?,25µM*,>57,27%,-2%
Nc1ncnc2c1nc(Br)n2[C@@H]1O[C@H]2COP(=O)(O)O[C@@H]2[C@H]1O,?,?,6%,.,-5%,2%
O=c1cnc2cnc(Oc3cccc(Cl)c3)nc2n1Cc1ccc(F)cc1,?,?,-10%,.,16µM*,1%[11.4 µM]
CCC(C(=O)Nc1nccs1)c1ccccc1 (stereo not given),8%[11.4 µM],-9%[11.4 µM],24%,.,-14%[11.4 µM],-3%
O=C(NC1CCN(Cc2ccccc2)CC1)C1CCCN(S(=O)(=O)c2cccc3nonc23)C1 (stereo not given),-7%,-4%,-19%,>57,16µM*,0%
CC(C)=CC1C(C(=O)Nc2ccc(Br)cn2)C1(C)C (stereo not given),?,25µM*,5%,.,-11%,-1%
Cc1noc(C)c1COC(=O)c1cc(=O)[nH]c2ccccc12,10%,23%,4%,>57,-3%,7%
Nc1ccn([C@H]2CC[C@@H](CO)O2)c(=O)n1,-11%,24%,25µM*,.,-2%,.
COc1ccccc1-c1ccc(Nc2cccc(C(C)=O)c2)nn1,1%,9%,-2%,>57,6%,20µM*
CC(OC(=O)c1cc2sccc2n1C)C(=O)NCc1cccs1 (stereo not given),23%,29%,?,>57,2%,0%
COc1cc(NCC[C@@H]2CCCCN2)c2ncccc2c1,-1%[11.4 µM],-3%[11.4 µM],2%[11.5 µM],.,-19%[11.4 µM],-1%[11.4 µM]
CCn1c(=O)cc(SCC(=O)N2CCN(c3ccccc3OC)CC2)c2ccccc21,11%,14%,25µM*,>57,20%,1%
SMILES,TSHR agonist,HEK293 cAMP cs,ERK AVP block,PK Bst,Tau filament bind,Luciferase inh
CN1CCN(c2ncc3nc(-c4cccc(C#N)c4)c(=O)n(Cc4ccc(F)cc4)c3n2)CC1,-10%,-25%,-22%,.,?,1%[11.4 µM]
CCOc1ccc2[nH]c(=O)c(C(c3nnnn3Cc3ccco3)N3CCC(C)CC3)cc2c1 (stereo not given),?,32µM*,-10%,>57,-4%,-3%
O=C(Nc1ccc2c(c1)OCCO2)C1CCN(S(=O)(=O)c2cccs2)CC1,-4%,-1%,?,>57,-2%,-4%
O=C(CSc1ccc(-c2ccccc2)nn1)N1CCOCC1,-13%,-8%,-14%,>57,6%,-5%
c1ccc(COc2ccc(OCCCn3cncn3)cc2)cc1,6%,-4%,-23%,.,0%,20µM*
COc1ccc(C(=N/O)/C(=N/O)c2ccc(OC)cc2)cc1,10%,21%,-7%,.,-16%,1%
O=C(COc1ccccc1)N1CCN(c2nnc(-c3ccccc3)c3ccccc23)CC1,2%,20%,-16%,>57,0%,1%
CCOC(=O)CN1C(=O)C(CC)Oc2ccc(Cl)cc21 (stereo not given),?,?,4%,>57,-3%,1%
COC(=O)[C@@]1(Cc2ccc(F)cc2)[C@H]2c3cc(C(=O)N(C)C)n(Cc4ccc(C)o4)c3C[C@H]2CN1C(=O)c1ccccc1,?,3.2µM*,18%,.,0%,.
COc1ccc(OC)c2c(=S)c3ccccc3[nH]c12,-18%,-5%,?,.,13µM*,3%
O=C(Oc1ccccc1)N1CCC2(CC1)CN(c1ccccc1)C2,?,?,?,.,-14%,1%[11.4 µM]
Cn1c(=O)c2[nH]c(CS(=O)(=O)Cc3nc4c([nH]3)c(=O)n(C)c(=O)n4C)nc2n(C)c1=O,-3%[11.4 µM],-9%[11.4 µM],-6%[11.5 µM],.,276%[11.4 µM],2%[11.4 µM]
CC(C)C[C@@H](CC(=O)N[C@H](CC(=O)N[C@@H]1CCCC[C@H]1C(=O)N[C@H](CC(=O)N[C@@H](CCC(=O)O)CC(=O)O)CC(C)C)C(C)C)NC(=O)[C@@H]1CCCC[C@H]1N,8%,16%,.,.,4%,.
O=C(Nc1ccc2c(c1)OCCO2)NC12CC3CC(CC(C3)C1)C2,8%,5%,-13%,.,-3%,13µM*
CCc1nnc2n1N=C(c1ccc(-c3cc(Cl)ccc3Cl)o1)CS2,-8%,-5%,-18%,>57,16µM*,-1%
CC(=NC1CCCC1)c1c(C)[nH]n(-c2nc3ccccc3s2)c1=O,.,.,.,i,.,13µM*
O=C(NC1=NCCS1)c1cccs1,-13%,-23%,2%,>57,3%,0%
C=CCn1c(NCc2ccccc2)nc2ccccc21,16%,16%,-5%,>57,-12%,-9%
O=C(Nc1cccc(-c2nc3ccccc3[nH]2)c1)c1cccc(NC(=O)c2ccco2)c1,0%,8%,?,>57,i,-22%
O=C(Nc1ccc2nc(-c3ccc(Br)o3)[nH]c2c1)c1ccco1,2%,19%,-26%,10*,-6%,10µM*
CCCC(=O)Nc1cccc(-c2nc3ccccc3o2)c1,-7%,6%,14%,>57,41%,-4%
CCn1c(C)csc1=NC(=O)c1ccccc1O,-5%[11.4 µM],11%,-9%,i,7%,13µM*
